# Source: PubChem BioAssay (National Center for Advancing Translational Sciences (NCATS))
# A selection: hits, their analogues and other compounds. The true share with any hit is near 11%.
# HTT aggregate – inhibitors of mutant huntingtin aggregate formation in PC12 cells; PC12 HttQ103-GFP aggregates, Acumen cytometry, 40 h; Potency, µM (doses to about 46.1 µM), for inactives: at the top dose activity change, negative = inhibition, actives largely listed as inhibitors; 1.1% of 220,000 active; note: potency is the fitted concentration of half-maximal effect; % is set by controls: 0 for no effect and ±100 for the full control effect; nearly all actives have a fitted effect of over 60% in size
#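 Steps: seed 1500 PC12 HTTQ103-GFP cells/well; add tebufenozide, 100 nM final; add compound titration; add ATPLite reagent; quantify GFP aggregates by laser scanning cytometry.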
# PNC inhibitor – blocks assembly of the perinucleolar compartment; AID 2417; PC3M PTB-GFP, PNC prevalence imaging, 16 h; active compounds read low; 3.1% of 140,000 active; activity change (PNC), negative = inhibition, % at 10 µM;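 active = readout at or below -70, meaning at least 70% loss of cells showing the perinucleolar compartment, a nuclear body marking cancer cells; inconclusive = readout between -30 and a set limit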;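 note: plate controls were DMSO wells for no effect and camptothecin positive control wells for full effect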
#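 PC3M cells stably expressing PTB-GFP, 750–1000 cells/well, treated 16 h at 37 °C with compound (23 nl of library stock), in duplicate. After paraformaldehyde fixation and Hoechst stain, imaged at 20x; PNC prevalence scored by image analysis.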
# ALDH1A1 inh – blocks purified human ALDH1A1 activity. P00352. Purified ALDH1A1, NADH fluorescence, propionaldehyde substrate. Potency, µM (top dose mostly 75.3 µM), inactives show at the top dose activity, negative = inhibition, hits mostly inhibitors. 7.3% of 220,000 active. AID 1030; active = well fitted inhibition curve with a large enough effect, not every such curve was filed as active; inconclusive = small, poorly fitted or top-dose-only effect, or another doubt; inactive = no such curve, though single readings can be large or run the other way;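 note: potency is the fitted concentration of half-maximal effect; plate controls were no enzyme wells and a reference inhibitor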
# Target sequence (P00352 whole entry, looked up): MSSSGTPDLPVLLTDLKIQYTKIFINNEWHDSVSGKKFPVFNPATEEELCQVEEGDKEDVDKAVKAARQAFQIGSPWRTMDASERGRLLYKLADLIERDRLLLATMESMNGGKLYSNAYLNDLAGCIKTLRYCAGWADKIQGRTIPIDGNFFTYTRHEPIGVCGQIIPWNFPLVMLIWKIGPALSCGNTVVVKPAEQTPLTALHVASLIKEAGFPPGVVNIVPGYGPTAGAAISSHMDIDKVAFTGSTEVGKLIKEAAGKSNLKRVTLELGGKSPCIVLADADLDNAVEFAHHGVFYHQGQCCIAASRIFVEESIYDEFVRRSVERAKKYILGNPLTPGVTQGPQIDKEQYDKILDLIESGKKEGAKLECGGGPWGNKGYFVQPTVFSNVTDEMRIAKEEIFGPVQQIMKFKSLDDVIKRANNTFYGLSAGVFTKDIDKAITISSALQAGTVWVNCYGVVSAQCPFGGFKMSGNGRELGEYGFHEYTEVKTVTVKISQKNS
# HTT ATP protect – Huntington cell model cytoprotection by ATP luminescence; PC12 HTT-Q103 induced, cytoprotection, ATP luminescence, 40 h; Potency, µM (series often up to 56.4 µM), without a hit: cytoprotection (ATP increase), most hits filed as activators; 0.14% of 230,000 active; AID 1471; note: potency is the fitted concentration of half-maximal effect; % of control where 0% means no effect; nearly all actives have a fitted effect of over 45% in size
#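 Cells were plated at 1500 per well in phenol red-free DMEM with 5% equine and 5% calf serum. Tebufenozide (100 nM final) and compounds were added, then ATPlite reagent, and luminescence was read.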
# CBFb-RUNX1 inh – blocks binding between human CBF-beta and RUNX1 | Q01196+Q13951 | AlphaScreen CBFb-His/RUNX1-biotin binding, biochemical | Potency, µM (top dose mostly 59.8 µM), for the others: top-dose activity, negative = inhibition, usual class: inhibitors | 230,000 tested, under 10 active | AID 1477; note: % of control where 0% means no effect
#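 Compounds were screened at multiple concentrations against a preformed CBF-beta(His)/RUNX1(biotin) complex (30 nM of each) for 15 min at room temperature, followed by 90 min with nickel and streptavidin beads and AlphaScreen reading.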
# HPGD inh – inhibitors of human 15-hydroxyprostaglandin dehydrogenase (HPGD). P15428. purified HPGD, NADH fluorescence kinetic, PGE2 substrate. Potency, µM, for the others: at the highest dose activity change, negative = inhibition, hits mostly inhibitors. 4.3% of 150,000 active. AID 894; active = well fitted inhibition curve with a large enough effect, not every such curve was filed as active; inconclusive = small, poorly fitted or top-dose-only effect, or another doubt; inactive = no such curve, though single readings can be large or run the other way; note: potency is the fitted concentration of half-maximal effect; % is set by controls: 0 for no effect and ±100 for the full control effect
#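 20 nM HPGD preincubated 15 min at room temperature with compound in 50 mM Tris-HCl pH 8, 0.01% Tween 20. Started with 1 mM NAD+ and 30 uM prostaglandin E2; NADH fluorescence (360/450 nm) read 5 times over 30-s intervals, last minus first.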
# * hit, by the source's call; ? = inconclusive; . = not tested or not shown; [ ] = another dose, or the depositor's remark. Unless noted, calls come from the whole dose curve; as a rule, active = well fitted curve in the direction sought with a large enough effect; inconclusive = small, poorly fitted or top-dose-only effect, or another doubt; inactive = no such curve, though single readings can be large; an effect the other way counts as inactive or inconclusive.
SMILES,HTT aggregate,PNC inhibitor,ALDH1A1 inh,HTT ATP protect,CBFb-RUNX1 inh,HPGD inh
O=C1CCC(C(=O)NCc2cccnc2)N1 (configuration not stated),6%,-100*,8%,4%[10 µM],-6%,-9%
COC(=O)C1=C(C)N2C(=O)CSC2=NC1c1ccc2c(c1)OCO2 (configuration not stated),5%,-15,-3%,6%,-8%,-13%
CC(Sc1nc(-c2ccccc2)cc(C(F)(F)F)n1)C(=O)Nc1sc2c(c1C(N)=O)CCC2 (configuration not stated),-2%,3,?,26%[10 µM],-8%,32µM*
Clc1ccc(CSc2nnc(CN3CCOCC3)n2-c2ccccc2)cc1Cl,-27%,18,18µM*,-15%,6%,-4%
CCn1c(Oc2ccc(F)cc2)nc2c1c(=O)n(C)c(=O)n2C,11µM*,.,6%,-32%,-5%,.
Cn1c(=O)c2[nH]c(N3CCOCC3)nc2n(-c2ccccc2)c1=O,6%,?,6%,7%[0.074 µM],-1%,0%
CCNC(=O)COc1ccc(Br)cc1Cl,3%,-23,7%,-26%[10 µM],5%,-22%
COc1cccc(-c2cc(C(=O)N3CCCCCC3)no2)c1,-7%,-108*,?,-26%[10 µM],9%,2.5µM*
Cc1ccc(Cn2nnc3c(=O)[nH]c(C4CCN(C(=O)c5cccs5)CC4)nc32)cc1,19%,42,-10%,4%[1.9 µM],3%,14µM*
CCN(CCCNC(=O)COc1cc(=O)n(CC)c2ccccc12)c1ccccc1,?,-100*,1%,5%[10 µM],-13%,-12%
COCCn1c(=O)c(-c2ccc(F)cc2)nc2cnc(OCc3ccccc3)nc21,.,.,?,6%,.,?
COc1cc(OC)cc(C(=O)N2CCN(C(=O)c3cccc(F)c3)CC2)c1,-4%,2,?,11%[0.074 µM],0%,5%
CCCCn1c(-c2csc(C(C)C)c2)n[nH]c1=S,9%,-109*,7.9µM*,.,-9%,?
Cc1ccc(NC(=O)CSC2=C(C#N)C(c3ccco3)C3=C(CC(C)(C)CC3=O)N2)cc1 (configuration not stated),-16%,-25,13µM*,17%[0.074 µM],-1%,-10%
S=c1[nH]nc(-c2cccnc2)n1/N=C/c1ccccc1,5%[9.22 µM],.,.,-9%[10 µM],-3%,.
CCN1CCN(C(=O)CCc2ccc(S(=O)(=O)NCCc3ccccc3)cc2)CC1,-4%,?,-5%,16%[10 µM],2%,-14%
CSc1ccc(S(=O)(=O)NCc2ccccc2)cc1,5%,-3,?,2%,3%,-24%
Cc1cc(C)c(S(=O)(=O)OC[C@H]2C=CC[C@@H](CCC[C@H]3O[C@H](C(=O)OC(C)C)CC[C@@H]3C)O2)c(C)c1,.,.,-14%,-3%,9%,-3%
CCC(Oc1ccccc1)C(=O)Nc1nc2c(s1)C(=O)CC(C)(C)C2 (configuration not stated),-16%,39,13µM*,2%,3%,-14%
CCCC1CCC(=NNS(=O)(=O)c2ccc(C)c([N+](=O)[O-])c2)CC1 (configuration not stated),27%,?,?,1%[10 µM],-3%,-3%
CCOC(=O)/C(=N\Nc1ccccc1)S(=O)(=O)c1ccccc1,-5%,?,16µM*,-10%[10 µM],-2%,14µM*
O=C(O)c1cccc(CN2CCCCC2)c1,.,.,15%[13.5 µM],-14%[10 µM],.,-9%
COC(=O)C1[C@@H](OC)C(OC(=O)COc2ccc(OC)cc2)C[C@@H]2CN3CCc4c([nH]c5cc(OC)ccc45)[C@H]3C[C@H]12 (some centres not stated),23%,.,.,-11%,.,.
Cc1nn(-c2ccccc2)c(N2CCCC2)c1/C=N/NC(=O)c1cc2ccccc2cc1O,-7%,-1,5%,-17%[10 µM],6%,?
COc1ccc(NC(=O)CSc2nnc(Cc3cccn3C)n2-c2ccc(OC)cc2)cc1,16%,-17,14µM*,1%,-17%,-3%
SMILES,HTT aggregate,PNC inhibitor,ALDH1A1 inh,HTT ATP protect,CBFb-RUNX1 inh,HPGD inh
COc1cc(C2CC(=O)c3c([nH]c(C(=O)OCCOC(C)C)c3C)C2)cc(OC)c1OC (configuration not stated),-26%,16,?,9%[10 µM],0%,-5%
COc1cc(C2=NOC(C(=O)NCc3cccs3)C2)cc(OC)c1OC (configuration not stated),1%,-104*,-10%,-19%,-8%,-20%
CCc1ccc(C2C(C#N)=C(N)SC(N)=C2C#N)cc1,7%,?,11µM*,10%,-2%,35µM*
CCCCN1C(=O)N(C)C2C1N(C)C(=O)N2CCCC (configuration not stated),11%,-100*,-1%,-12%[10 µM],-4%,-10%
Cc1ccccc1-n1c(-c2ccncc2)n[nH]c1=S,1%,?,16µM*,0%,2%,?
CCCC1C2CN(C(C)C)CC=C2C(C#N)=C(N)C1(C#N)C#N (configuration not stated),?,-92*,?,-7%,-7%,?
C=CCn1c(SCc2ccccc2C#N)nnc1-c1cc(Br)ccc1O,-8%,?,-5%,-22%[10 µM],-2%,14µM*
CCN=C1S/C(=C\c2ccc(Sc3ccc(Cl)cc3)o2)C(=O)N1CC,4%,-4,-11%,-27%,3%,-16%
O=C(O)Cc1[nH]cnc1C(=O)O,.,.,10%[13.5 µM],-10%[10 µM],.,-1%
COc1ccc(C2=Nn3c(nnc3-c3cc(OC)ccc3OC)SC2)c(OC)c1,.,.,.,.,-11%,.
CCn1c(C)nc2cc(C(=O)NNC(=O)CCC3CCCCC3)ccc21,3%,-7,?,-1%[1.9 µM],1%,-7%
Cc1ccc(C(=O)NC(=S)Nn2cnnc2)cc1,-10%,-20,20µM*,7%[10 µM],0%,?
CC(C)=NO[C@@H](C)CN1CCCCc2nc(C)c(C)cc21,.,.,-7%[13.5 µM],0%[10 µM],-8%[13.1 µM],.
Cc1cc(C)c2c(CC(=O)O)coc2c1,6%,-9,-4%,-2%,11%,20µM*
CS(=O)(=O)N(Cc1ccc(C(=O)NC2CCCCC2O)cc1)c1ccccc1 (configuration not stated),-12%,4,4%,-10%,0%,-6%
Cc1c(N2C(=O)/C(=C\c3ccc(N(C)C)cc3)N(C)C2=S)c(=O)n(-c2ccccc2)n1C,9%,?,4.5µM*,0%[10 µM],-20%,-7%
CC1(C)CC(=O)c2sc(NS(C)(=O)=O)nc2C1,8%,-19,-8%,2%,3%,-20%
CCOc1ccc(NC(=O)CSc2nnc(Cc3cccn3C)n2-c2ccc(OC)cc2)cc1,7%,-2,4µM*,4%[10 µM],-18%,-9%
Cc1ccc(S(=O)(=O)N(CC(=O)Nc2cccc(N(C)S(C)(=O)=O)c2)c2ccc(Cl)c(Cl)c2)cc1,?,?,4%,10%[10 µM],-8%,-13%
